Bioassay records from PubChem BioAssay.
The list is not random: actives were taken first. Their share in the collection is about 2.1%.
Abeta rescue: restores growth of yeast expressing A-beta42 peptide | 410,000 tested, 0.063% active | yeast expressing A-beta42, growth rescue, OD600, 48 h; response scale: 0% DMSO, 100% iron-clioquinol control | Potency, µM (doses to about 46.1 µM), hits mostly activators | AID 1347071; further: nearly all actives have a fitted effect of over 55% in size
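Growth rescue measured by 600 nm absorbance after 48 h yeast culture at 30 C with compound. Values normalized between DMSO and an equimolar ferric chloride plus clioquinol control.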
aSyn yeast inh: alpha-synuclein toxicity inhibition in yeast; Yeast expressing alpha-synuclein, growth rescue, BacTiter-Glo, 24 h; Potency, µM (highest dose often 46.1 µM), actives largely listed as activators; 370,000 tested, 0.14% active; further: nearly all actives have a fitted effect of over 65% in size
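Galactose-induced alpha-syn yeast (OD600=0.02, raffinose-pregrown) + pinned cpd, 24 hr, 30 deg C; growth by BacTiter-Glo luminescence. Growth restoration scores as activation.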
TDP-43 yeast inh: inhibitors of TDP-43 toxicity in yeast; AID 652104; TDP-43 expressing yeast growth rescue, BacTiter-Glo, 24 h; 410,000 tested, 1.8% active; Potency, µM (highest dose often 46.1 µM), most hits filed as activators; further: nearly all actives have a fitted effect of over 50% in size
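Luminescence from BacTiter-Glo reports growth of TDP-43-expressing yeast after 24 hr at 30 deg C with compound. Cells were raffinose-pregrown to mid-log, then seeded in galactose medium at OD600=0.02.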
FUS yeast rescue: rescues growth of FUS-expressing yeast; S. cerevisiae FUS-expressing, growth rescue, OD600, 24 h; Potency, µM (top dose mostly 76.6 µM), most hits filed as activators; 390,000 tested, 0.24% active; AID 1347120; further: nearly all actives have a fitted effect of over 55% in size
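Steps: raffinose overnight preculture; dilution to OD 0.005 in 2% galactose minimal medium; compound addition (concentration series); 24hr at 30C, 99% humidity; absorbance read at 600 nm.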
Large screens that a line does not name were inactive; ! = a repeat was not active. The call rests on the fitted dose curve; in most records, active means well fitted curve in the direction sought with a large enough effect; inconclusive means small, poorly fitted or top-dose-only effect, or another doubt; inactive means no such curve, though single readings can be large; an effect the other way counts as inactive or inconclusive.

Cc1onc(-c2c(Cl)cccc2Cl)c1C(=O)c1ccc(F)cc1	TDP-43 yeast inh 12.6µM
CC1CCc2c(C(=O)NCCN3CCOCC3)csc2C1 (stereo unspecified)	none
COC(=O)N1CCC[C@H]1c1cccc2[nH]cc(C)c12	none (no result: Abeta rescue, aSyn yeast inh, TDP-43 yeast inh)
Cc1cccc2sc(NNC(=O)c3ccc4c(c3)OCCO4)nc12	Abeta rescue inconclusive, TDP-43 yeast inh 35µM
O=C(Nc1c(-c2ccc(C(F)(F)F)cc2)nc2ncccn12)C1CC1	none (no result: Abeta rescue, aSyn yeast inh, TDP-43 yeast inh)
O=C(NCc1ccc(F)cc1)c1cc(C2CCCN(C(=O)CCCc3ccccc3)C2)on1 (stereo unspecified)	TDP-43 yeast inh 18µM, FUS yeast rescue inconclusive
CCOC(=O)c1cccc(NS(=O)(=O)c2ccc(-c3coc(C)n3)cc2)c1	TDP-43 yeast inh 35µM
COc1ccc(-c2ccc(C(=O)N3CCN(C)CC3)c3occc23)c(C)c1	none
Cc1cc(C)cc(NC(=O)Nc2cccs2)c1	none (no result: aSyn yeast inh)
O=C(Nc1cccc(F)c1)c1ccc(CSc2ccccc2)o1	none
COc1ccc(NC(=O)C2Cc3c(-c4ccc5c(c4)OCO5)ccnc3O2)cc1 (stereo unspecified)	TDP-43 yeast inh 25µM
O=C(COC(=O)c1c2ccccc2cc2ccccc12)NCC(F)(F)F	TDP-43 yeast inh 16µM (no result: FUS yeast rescue)
CC(=O)c1cccc(Nc2ccc(Br)cc2)c1	TDP-43 yeast inh 14µM
COCCNC(=O)c1ccc(CSc2nc3ccccc3s2)cc1	TDP-43 yeast inh inconclusive
CC(C)(C)c1ccc(C(=O)NCC(c2cccnc2)N2CCc3ccccc3C2)cc1 (stereo unspecified)	TDP-43 yeast inh 22µM (no result: aSyn yeast inh)
CC(=O)CSc1nnc2cc(C)c3ccccc3n12	none
COc1ccc(C(=O)C2(C(=O)Nc3cc(C)cc(C)c3)CC(c3ccccn3)=NO2)cc1 (stereo unspecified)	none (no result: Abeta rescue, aSyn yeast inh, TDP-43 yeast inh)
CCOc1cc(N(CC)CC)ccc1/C=C(/C#N)c1nc2ccccc2[nH]1	TDP-43 yeast inh 7.1µM, FUS yeast rescue inconclusive
CC(C)C(=O)N(c1ccc2oc(=O)sc2c1)S(=O)(=O)c1cccs1	none
CCOc1ccc(S(=O)(=O)Nc2cccc(-c3ccc(OCC)nn3)c2)cc1	TDP-43 yeast inh 35µM (no result: aSyn yeast inh)
Cc1cccc(NNC(=S)Nc2c(C)cccc2C)c1	Abeta rescue 7.1µM, TDP-43 yeast inh inconclusive
CCOc1ccc(N(CC)S(=O)(=O)N2CCCC(C(=O)Nc3cc(Cl)ccc3C)C2)cc1 (stereo unspecified)	none (no result: aSyn yeast inh)
CCc1nn(CCCC(=O)N2CCN(c3cc(Cl)ccc3C)CC2)c(=O)c2cc3occc3n12	TDP-43 yeast inh 35µM, FUS yeast rescue inconclusive (no result: aSyn yeast inh)
O=C(CSc1ccc(-c2ccccn2)nn1)N1CCCc2ccccc21	none
CC(C)(C)OC(=O)N1CCC(c2ccc[nH]2)(c2c[nH]c3ccccc23)CC1	none (no result: Abeta rescue, aSyn yeast inh, TDP-43 yeast inh)
Cc1cccc(COC[C@H](CC(C)C)N2CCN(C(=O)c3ccc(C(C)(C)C)cc3)CCC2=O)c1	TDP-43 yeast inh 22µM, FUS yeast rescue inconclusive
CN1CCc2c(c3cnc4cc(Cl)ccc4c3n2C)C1	none (no result: Abeta rescue, TDP-43 yeast inh, FUS yeast rescue)
O=C1CCCCCN1C(=O)c1ccccc1	none
Cc1ccc(C(=O)O/N=C2\CCCc3ccccc32)cc1	none (no result: aSyn yeast inh)
COc1ccc(C(=O)Nc2cccc(-c3cn4ccsc4n3)c2)c(OC)c1	TDP-43 yeast inh 5µM, FUS yeast rescue inconclusive (no result: aSyn yeast inh)
O=C(Nc1ccc(Cl)c(Cl)c1)Nc1ccon1	TDP-43 yeast inh 35µM
COc1ccc(-c2nc(CNS(=O)(=O)c3cccc(F)c3)cs2)cc1	TDP-43 yeast inh 13µM (no result: aSyn yeast inh)
COC(=O)c1cccc(CN2C(=O)SC(Nc3ccccc3C)C2=O)c1 (stereo unspecified)	TDP-43 yeast inh inconclusive (no result: aSyn yeast inh)
CC1CCC(C(O)(C(=O)O)C2CCCCC2)CC1C (stereo unspecified)	TDP-43 yeast inh 18µM (no result: FUS yeast rescue)
CC1CCN(c2nn3c(=O)c(C(=O)NCCc4ccccc4)cnc3s2)CC1	TDP-43 yeast inh 12.6µM (no result: aSyn yeast inh)
CC(=O)Nc1ccc(C(=O)N2CCCCC2c2cc(C(=O)Nc3cccc4c3CCCC4)no2)cc1 (stereo unspecified)	TDP-43 yeast inh inconclusive, FUS yeast rescue inconclusive
Cc1cccc(NC(=O)c2oc3ccc(S(=O)(=O)N(C)C4CCCCC4)cc3c2C)c1C	none (no result: aSyn yeast inh)
Cc1cccc(Nc2nc(NCc3ccco3)nc(N3CCOCC3)n2)c1	TDP-43 yeast inh 13µM
Cc1ccnc(NC(=O)Cc2ccc([N+](=O)[O-])cc2)c1	none
COc1ccc(CNC(=O)COc2cc(O)c3c(c2)OC(C)(C)CC3=O)cc1	TDP-43 yeast inh 11.2µM
CCC(C)c1ccc(O)c(NC(=S)NC(=O)c2cccs2)c1 (stereo unspecified)	Abeta rescue inconclusive, aSyn yeast inh 13µM, TDP-43 yeast inh inconclusive
COC(=O)c1cc(-c2ccc(F)cc2OCc2ccccc2)c(=O)n2c1CCC2	none (no result: Abeta rescue, aSyn yeast inh, TDP-43 yeast inh)
Oc1cccc(/C=C/c2ccc3cccc(O)c3n2)c1	Abeta rescue inconclusive, aSyn yeast inh inconclusive, TDP-43 yeast inh 13µM
CCNc1nc(N)c(C(=O)c2ccc(Cl)s2)s1	TDP-43 yeast inh 13µM
O=Cc1ccc(N2Cc3ccccc3C2)cc1	TDP-43 yeast inh 3.2µM
O=C(C[n+]1cccc(Br)c1)c1ccc2ccccc2c1	none (no result: Abeta rescue, TDP-43 yeast inh, FUS yeast rescue)
COc1cccc(-c2cc(N3CCN(C(=O)c4ccoc4)CC3)n3nc(-c4cccc(Cl)c4)cc3n2)c1	TDP-43 yeast inh 3.5µM
O=C(CSc1nc2ccccc2n1-c1ccccc1)Nc1ncc(Cl)cc1Cl	TDP-43 yeast inh 22µM
O=C(Nc1cccc(C(F)(F)F)c1)c1ccc(Cn2cc(Br)cn2)o1	TDP-43 yeast inh 13µM
C=CCN(C)C(C#Cc1ccccc1)Cc1ccccc1 (stereo unspecified)	none (no result: Abeta rescue, aSyn yeast inh, TDP-43 yeast inh)
O=C(c1ccccc1)C1CCN(C(=O)c2c(F)cccc2F)CC1	TDP-43 yeast inh 11µM
NC(=S)N/N=C\c1c2ccccc2cc2ccccc12	Abeta rescue inconclusive, aSyn yeast inh inconclusive, TDP-43 yeast inh 20µM
O=C(COc1ccccc1F)N1CCc2ccccc2C1	TDP-43 yeast inh inconclusive
CCOc1ccc(-c2nc(N)ncc2-c2ccc(Cl)cc2)c(O)c1	TDP-43 yeast inh 22µM
CCOC(=O)C1=CCN(S(=O)(=O)c2cccc(Cl)c2)C1c1ccc(C)cc1 (stereo unspecified)	aSyn yeast inh inconclusive, TDP-43 yeast inh inconclusive
Cn1nc(C(C)(C)C)cc1C(=O)N1CCCCC1c1cc(C(=O)Nc2cccc3c2CCCC3)no1 (stereo unspecified)	FUS yeast rescue 32µM
CCCC(=O)OC12CCCN(C1)/C(=C/c1ccccc1)C2 (stereo unspecified)	none (no result: Abeta rescue, aSyn yeast inh, TDP-43 yeast inh)
O=C(C1CCCN(c2ncnc3c2nc2n3CCCCC2)C1)N1CCN(c2ccccc2F)CC1 (stereo unspecified)	TDP-43 yeast inh 11µM
COc1ccc(-c2ccc(C(=O)NCC3CC3)c3occc23)c(C)c1	TDP-43 yeast inh 22µM
